Screening results: PubChem, several laboratories
Compounds with a hit are over-represented: about 4.1% of the library has one in this group of screens.
DAX1 inh-1: inhibitors of DAX1 repression of SF-1 activated StAR promoter. AID 652010. inhibition, % at 6.8 µM. HEK293T StAR-luciferase reporter, SF-1/DAX-1 repression relief. 370,000 tested, 1.1% active;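 active means inhibition above the mean over all tested compounds plus 3 SD, cut at about 3.6% in these data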;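 further: higher inhibition means more luminescence from relief of DAX-1 repression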
hcDAF-12 act: activators of H. contortus DAF-12 nuclear receptor; HEK293 hcDAF-12 lit1-tk-luc reporter, luminescence; 0% DMSO, 100% Δ7-dafachronic acid; AID 652067; activation, % at 6.8 µM; 370,000 tested, 1.4% active;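 active means activation above the mean of all tested compounds plus 3 SD, cut at about 5.5% in these data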
DAX1 inh-2: inhibitors of human orphan nuclear receptor DAX1 (NR0B1). 340,000 tested, 0.99% active. AID 504766. inhibition, % at 6.75 µM. HEK293 Gal4-DAX1 luciferase reporter, luminescence. P51843;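 active means inhibition above the mean over all tested compounds plus 3 SD, cut at about 4.2% in these data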;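 further: inhibition shows as a rise in luminescence from relieved DAX1 repression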
PolyA inh: blocks polyadenylation in yeast reporter cells; 300,000 tested, 0.02% active; S. cerevisiae SKY197-pL101 polyadenylation reporter, beta-gal luminescence; efflux-impaired pdr1/pdr3 knockout yeast; score 100 = 6 SD above DMSO; activity score, % at 12 µM;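 active means lowest replicate activity score at least 50, where 100 means six control SD above control mean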;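 further: yeast exposed to compound for 9 h at 30 °C; higher score means more reporter readthrough which indicates perturbed polyadenylation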
hgDAF12 agonist: agonists of H. glycines DAF-12 nuclear receptor | HEK293 GAL4-hgDAF12 UAS-luciferase reporter, agonist luminescence; normalized to butyrate control | activation, % at 6.8 µM | 370,000 tested, 1.8% active;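 active means activation above a cutoff set at the mean of all screened compounds plus 3 SD, cut at about 10% in these data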
ssDAF-12 act: activators of S. stercoralis DAF-12 nuclear receptor; HEK293 ssDAF-12/GRIP1 lit1-tk-luc reporter, luminescence; % of 3 µM dafachronic acid response; activation, % at 6.8 µM; 370,000 tested, 1% active;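 active means activation above the mean over all tested compounds plus 3 SD, cut at about 0.9% in these data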
hgDAF12 ag: hgDAF-12 agonism, confirmation assay | shares compounds with hgDAF12 agonist | HEK293 GAL4-hgDAF12 luciferase reporter, agonist mode; percent of butyrate response | activation, % at 6.8 µM | 3,300 tested, 80% active | AID 743050;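 active means mean activation over triplicate wells above the hit cutoff derived from the earlier primary screen, cut at about 11% in these data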
LXRb DAF12 ctr: activates human LXR-beta, counter-screen for DAF-12 agonists | shares compounds with hgDAF12 agonist | HEK293 Gal4-LXR luciferase reporter, 24 h | activation, % at 6.8 µM | 3,300 tested, under 10 active;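 active means mean activation of the triplicate above a set limit carried over from the primary screen, none filed active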
Target sequence (P55055 whole entry, looked up, the tested form may be a part): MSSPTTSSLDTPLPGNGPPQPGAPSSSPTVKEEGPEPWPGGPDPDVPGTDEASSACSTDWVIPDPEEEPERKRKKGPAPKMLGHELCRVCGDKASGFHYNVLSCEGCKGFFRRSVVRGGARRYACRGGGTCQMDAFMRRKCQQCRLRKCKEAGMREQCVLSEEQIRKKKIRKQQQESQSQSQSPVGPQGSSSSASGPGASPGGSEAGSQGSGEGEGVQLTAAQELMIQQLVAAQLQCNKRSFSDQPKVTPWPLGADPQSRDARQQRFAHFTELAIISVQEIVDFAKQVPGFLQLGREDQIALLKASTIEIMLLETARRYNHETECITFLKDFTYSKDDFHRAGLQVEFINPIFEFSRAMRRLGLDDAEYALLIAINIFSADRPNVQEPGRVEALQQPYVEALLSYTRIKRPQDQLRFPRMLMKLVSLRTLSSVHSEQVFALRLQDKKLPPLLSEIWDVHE
Large screens that a line does not name were inactive (follow-up assays come after a bar, where shown).

CCOc1ccc(NC(=O)CN(C)C(=O)c2sc3ccccc3c2Cl)cc1OCC	none
CCCCNc1nc2c(S(=O)(=O)c3ccccc3)nnn2c2ccccc12	PolyA inh inconclusive
CCNS(=O)(=O)c1ccc(OC)c(C)c1	none
COc1ccc(OCC2CN(Cc3ccccc3)S(=O)(=O)CCO2)cc1 (centres undefined)	none (no result: DAX1 inh-2, PolyA inh)
O=C(COC(=O)c1cccc(S(=O)(=O)N2CCCCC2)c1)NCc1ccccc1	none (no result: PolyA inh)
COc1ccc(S(=O)(=O)N2CCCCC2)cc1NC(=O)CN1C(=O)NC(C)(C2CC2)C1=O (centres undefined)	none (no result: PolyA inh)
C=CS(=O)(=O)N(Cc1ccc(F)cc1)C(=C)C(=O)OC	none (no result: DAX1 inh-2, PolyA inh)
O=c1c(-c2ccc3c(c2)OCCO3)coc2cc(OC3OC(CO)C(O)C(O)C3O)ccc12 (centres undefined)	hcDAF-12 act 5.8, hgDAF12 agonist 17 | hgDAF12 ag 14 | LXRb DAF12 ctr inactive
CCC(N=c1cc(-c2ccc(OC)cc2)oc2ccc(C)cc12)C(=O)O (centres undefined)	DAX1 inh-1 3.9, hgDAF12 agonist 14 | hgDAF12 ag 13 | LXRb DAF12 ctr inactive
C/C(=N\NC(=O)c1csc(C)c1C)c1ccc(C)s1	hgDAF12 agonist 13.5 | hgDAF12 ag 10.7 | LXRb DAF12 ctr inactive
N#CCSCC(=O)Nc1ccccc1	none (no result: PolyA inh)
C/C(=N/NC(=O)c1ccoc1C)c1ccc(N2CCOCC2)cc1	DAX1 inh-1 3.7, hgDAF12 agonist 19.4 | hgDAF12 ag inactive | LXRb DAF12 ctr inactive
COc1ccc(O)c(C(=O)CC(=O)c2ccccc2C)c1	DAX1 inh-2 4.8, hgDAF12 agonist 23.1 | hgDAF12 ag inactive | LXRb DAF12 ctr inactive
CC(C)=CCOc1c2ccoc2c(OCC=C(C)C)c2oc(=O)ccc12	none (no result: PolyA inh)
Cc1cccc(NC(=O)c2sc3nc(N)c(C#N)cc3c2N)c1	hgDAF12 agonist 20.6 | hgDAF12 ag inactive | LXRb DAF12 ctr inactive
Cc1ccccc1/C=N/Nc1ncnc2nc[nH]c12	none
O=C1CC(c2ccccc2)=C(c2ccccc2)C1c1ccccc1 (centres undefined)	none (no result: PolyA inh)
Cc1ccc(Nc2ncnc3ccccc23)cc1	hgDAF12 agonist 14 | hgDAF12 ag inactive | LXRb DAF12 ctr inactive
CCCC12CN3CCN(CC(C3)/C1=N\NC(=O)c1ccc(F)cc1)C2	hgDAF12 agonist 13 | hgDAF12 ag inactive | LXRb DAF12 ctr inactive
O=[N+]([O-])c1cccc(-c2ccc(C(=S)N3CCOCC3)o2)c1	hgDAF12 agonist 18.0 | hgDAF12 ag 15.9 | LXRb DAF12 ctr inactive
O=C(/C=C/c1ccccc1Cl)Nc1cccnc1	hgDAF12 agonist 19 | hgDAF12 ag 21 | LXRb DAF12 ctr inactive
Cc1ccc2nc(-c3ccc(NC(=S)NC(=O)C(C)C)cc3)sc2c1	none
CCc1nnc(NC(=O)c2sc3nc4c(cc3c2N)CCCCCC4)s1	none
COc1ccccc1C(=O)NCCC(=O)NC1CCCCC1C (centres undefined)	none
c1coc(CNc2nc3ccccc3s2)c1	hcDAF-12 act 8.8, DAX1 inh-2 6.5, hgDAF12 agonist 16.3, ssDAF-12 act 1.9 | hgDAF12 ag 16.7 | LXRb DAF12 ctr inactive
Cn1c(=O)c2c(nc(SCCN3CCOCC3)n2Cc2ccccc2Cl)n(C)c1=O	none
C[C@@H]1CCCN1c1cccc2c1S(=O)(=O)N1CC[C@@H](C1)O2	none (no result: DAX1 inh-2, PolyA inh)
Cc1ccn2cc(-c3cccc(NS(C)(=O)=O)c3)nc2c1	hgDAF12 agonist 14 | hgDAF12 ag 11 | LXRb DAF12 ctr inactive
O=C(O)c1cc(N/N=C/C=C/c2ccccc2[N+](=O)[O-])ccc1Cl	hgDAF12 agonist 13.3 | hgDAF12 ag inactive | LXRb DAF12 ctr inactive
C[C@@H]1O[C@@H](n2c3ccc(Cl)cc3c3ccc4c5cc(Cl)ccc5[nH]c4c32)[C@H](O)[C@H](O)[C@H]1O	none (no result: DAX1 inh-2, PolyA inh)
Cc1ccccc1Cn1cc(COC(=O)N(C)Cc2ccccc2)nn1	none (no result: DAX1 inh-2, PolyA inh)
CCC(C)N(Cc1ccc(OC)cc1OC)S(=O)(=O)c1cc(Br)ccc1Br (centres undefined)	none (no result: DAX1 inh-2, PolyA inh)
